Assay results: PubChem BioAssay (NCI)
Compounds without any hit were thinned out: in the full panel of roughly 79,000, 15% have a hit. The source made the active and inactive calls. Rule as the data show it: active = growth inhibition above about 70%; inactive = the rest. Where a SMILES comes first, the peptide text is derived from it. The star is where a group is joined. Cbz = O=C(OCc1ccccc1)*

Experiment: NCI Yeast Anticancer Drug Screen. Data for the mlh1 rad18 strain (AID 175)
Conditions: S. cerevisiae mlh1 rad18 strain growth inhibition; at 50.0 µM; hits give high values
Method: Growth inhibition of yeast strains with defined genetic alterations is measured as a screen for potential anti-cancer activity. Selected strains with alterations in DNA damage repair or cell cycle control were exposed to compounds and growth inhibition was measured relative to vehicle treated controls. The strain used in this assay is mlh1 rad18

Row | SMILES | growth inhibition
1 | O=C1CC2C(=O)N(Cc3ccccc3)C(=O)C2C(=O)N1 (stereo not given) | 1.25% (inactive)
2 | CCOC(=O)C1CC2(CCC(=O)O2)C(=O)O1 (stereo not given) | -6.85% (inactive)
3 | CCCCCCCCCCCC(=O)N/N=C(\C)c1cccc2ccccc12 | 84.2% (active)
4 | N#Cc1nccc2ccccc12 | -13.4% (inactive)
5 | CC(=O)c1cc2c(cc1C)C(C)(C)CCC2 | 13.1% (inactive)
6 | O=C(O)CCSc1ccccc1[N+](=O)[O-] | 19.9% (inactive)
7 | Cc1c(C)c(C)c(CNNC(=S)Nc2cccc(Cl)c2)c(C)c1C | 21.1% (inactive)
8 | Nc1ccc(P(=O)(O)c2ccc(N)cc2Br)c(Br)c1 | -6.8% (inactive)
9 | Cc1ccc(NC(=O)c2cccc(C(=O)Nc3ccc(C)c(Cl)c3)c2)cc1Cl | 8.6% (inactive)
10 | Cc1cc[n+](C)c(-c2ccccc2)c1 | 11.6% (inactive)
11 | CCCCCCCCCCCCCCCCCC(=O)OCC1OC(OC2(OC(=O)CCCCCCCCCCCCCCCCC)OC(COC(=O)CCCCCCCCCCCCCCCCC)C(OC(=O)CCCCCCCCCCCCCCCCC)C2OC(=O)CCCCCCCCCCCCCCCCC)C(OC(=O)CCCCCCCCCCCCCCCCC)C(OC(=O)CCCCCCCCCCCCCCCCC)C1OC(=O)CCCCCCCCCCCCCCCCC (stereo not given) | 23.8% (inactive)
12 | CCOC(=O)C(=O)C(=O)NN(C)C1=NCCN1 | 2% (inactive)
13 | C[C@H]1C[C@H]2[C@@H]3CC[C@@]4(OCC4=O)[C@@]3(C)C[C@H](O)[C@]2(F)[C@@]2(C)C=CC(=O)C=C12 | 0.35% (inactive)
14 | CCOC(=O)/C(C#N)=C/c1ccccc1OC | 47.5% (inactive)
15 | CC(NC(=O)C(NC(=O)OCc1ccccc1)C(C)C)C(=O)NCC(=O)O (stereo not drawn) (Cbz-Val-Ala-Gly-OH; configuration not given here) | -4.45% (inactive)
16 | CN1CCC2(CC1)C(=O)N(Cc1ccccc1)C(=O)C2c1ccccc1 (stereo not given) | -13.4% (inactive)
17 | COc1ccc(-c2nnc(Cl)o2)cc1 | -0.5% (inactive)
18 | COc1cccc([N+](=O)[O-])c1 | 5.75% (inactive)
19 | Cn1c(=O)c2c(-c3ccccc3)onc2n(C)c1=O | 44.8% (inactive)
20 | O=C(O)/C=C/c1ccc(C(NC(=O)N2C(=O)C=CC2=O)NC(=O)N2C(=O)C=CC2=O)cc1 | 19% (inactive)

Row | SMILES | growth inhibition
21 | COc1ccccc1C(=O)N/N=C/c1ccc(O)cc1 | 19.9% (inactive)
22 | Nc1cc2c3c(cccc3c1Br)C(=O)NC2=O | 15.8% (inactive)
23 | COc1ccc(CCC(O)c2ccccc2)cc1 (stereo not given) | 16.1% (inactive)
24 | O=C1CCc2ccccc21 | 7.75% (inactive)
25 | Cc1cc(C)n(/N=C/c2ccco2)c(=O)c1C#N | -10.7% (inactive)
26 | CC(C)(C)c1nc2c(o1)C(=Nc1ccc(F)cc1)c1ccccc1C2=O | -2.5% (inactive)
27 | NS(=O)(=O)c1cc(C(=O)O)c(O)c2ccccc12 | 15.6% (inactive)
28 | Cc1ccc(N2C(=O)CSC2=S)cc1F | 10.7% (inactive)
29 | O=S1(=O)C=C(c2ccccc2)C1 | 8.6% (inactive)
30 | CCCCCCCCC(Nc1ccccc1)C(O)CCCCCCCC(=O)O (stereo not given) (tested in a mixture with another compound) | 16.2% (inactive)
31 | CC(=O)OCC1OC(n2cc(C)c(=O)[nH]c2=O)C(NC(=O)C(Cl)(Cl)Cl)C(OC(C)=O)C1OC(C)=O (stereo not given) | 2.3% (inactive)
32 | [N-]=[N+]=NC1(Cc2ccccc2)C(=O)Nc2ccccc2C1=O (stereo not given) | -16% (inactive)
33 | FC(F)(F)c1ccc2c(c1)N(CCCN1CCN(CCN3CCCCC3)CC1)c1ccccc1S2 | 91.8% (active)
34 | O=C(Cc1ccccc1CCO)NCCc1ccccc1 | -14.9% (inactive)
35 | COc1cc(NS(=O)(=O)c2ccc(C)cc2)c2nccnc2c1 | 29.6% (inactive)
36 | O=C1c2ccccc2C(=O)N1CCn1[nH]c(=O)c2ccccc2c1=O | 14.1% (inactive)
37 | BrCCOC(OCCBr)(c1ccccc1)c1ccccc1 | 6.3% (inactive)
38 | Cc1cc(Nc2ccc(O)cc2)nc(Nc2ccc(O)cc2)n1 | -2.3% (inactive)
39 | CC(=O)/C(=C/n1ccc(=O)[nH]c1=S)C(=O)Nc1ccc([N+](=O)[O-])cc1 | -10.9% (inactive)
40 | O=C(CCn1[nH]c(=O)c(Cl)c(Cl)c1=O)NOCCCc1ccccc1 | -11.6% (inactive)
